# Experimental data published in the supplement of paper PMC4466236.
# Whole data set: some 33,000 sequences, median “E-score (dimensionless, -0.5 to 0.5)” near -0.058, cut for the highest 2% near 0.35. This excerpt belongs to a sample that is enriched for the highest values.
# System: MvaT
# Assay: PBM 8-mer E-score (mean of HK and ME arrays) (E-score (dimensionless, -0.5 to 0.5)); higher = stronger relative binding preference
# Protocol: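 Protein binding microarray: GST-tagged full-length MvaT (P. aeruginosa PAO1) bound to two universal double-stranded 60-mer arrays (ME and HK), each with a constant 25-mer primer and a variable 35-mer region covering all 8-mers. The 8-mer E-score (rank-based, range -0.5 to 0.5, >0.45 = specific binding) is the mean of the two arrays.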
row,Sequence,PBM 8-mer E-score
1,GCAATTTA,0.307
2,CGTATATA,0.378
3,ATCTCGAA,-0.0688
4,AGATAAAT,0.241
5,AACTTTAC,0.275
6,ATCTATTG,0.082
7,CTCGAGTA,-0.0253
8,AAAAATAC,0.158
9,AACCATAT,0.254
10,GATATACC,0.178
11,TCAGCCCA,-0.133
12,AACAACTT,0.358
13,GCCATCGC,-0.219
14,GCAATACA,0.0621
15,CGAATTTA,0.157
16,ACAGGTGC,-0.152
17,ACGATATA,0.328
18,AGATATAG,0.208
19,ATCACTCG,0.0455
20,GAATATGA,0.19
21,GGATTAAA,0.232
22,AACCGACG,-0.000494
23,AGCAGGAA,-0.195
24,AAGGCAAC,0.0918
25,CACTTAAA,0.0563

row,Sequence,PBM 8-mer E-score
1,ATTAAATA,0.421
2,GTTATTTA,0.395
3,AATATATG,0.446
4,TATACTAA,0.391
5,TGAATAAA,0.268
6,AAATTTGT,0.264
7,TAAATATA,0.442
8,TGATACAA,0.145
9,GAATATTC,0.349
10,CTTAAATA,0.337
11,GGCCCCTA,-0.222
12,AGTTTAAA,0.378
13,CAAGAAAA,-0.021
14,TCTATAAA,0.103
15,GTGAGCTA,-0.209
16,GCGTGGAC,-0.192
17,AATACATT,0.374
18,ATCATATA,0.338
19,AATATATC,0.445
20,AAAAGTTG,0.221
21,CATATTAA,0.418
22,ACCTAAGA,-0.0551
23,TACGATCA,0.0229
24,CATATTAC,0.294
25,AGGCCATC,-0.264

row,Sequence,PBM 8-mer E-score
1,ATCAAGGC,-0.14
2,AAATATTG,0.306
3,AACATGTC,-0.0784
4,GCCGCGTA,-0.0692
5,GAGAGGCC,-0.32
6,CAGACAAA,0.0494
7,AGTTATGA,0.319
8,AAAATTTT,0.354
9,ACCCTTTC,-0.289
10,GAAAGGGC,-0.199
11,GAGCTGAC,-0.316
12,CATTATGA,0.214
13,GCGTATAA,0.201
14,CTGTATTA,0.36
15,ACAAATGC,0.0069
16,CATAACAA,0.0795
17,CTGTTAAA,0.175
18,ACTATACT,0.228
19,ATAATAAA,0.451
20,GATTTACA,0.072
21,ACAATATC,0.258
22,AAATCATG,-0.0303
23,CTAGTTTA,0.306
24,GATACCGA,0.0372
25,AGATAATA,0.366

row,Sequence,PBM 8-mer E-score
1,ACTAACTC,0.118
2,AGATATTA,0.412
3,GTAAAATA,0.345
4,GGGTAACC,-0.246
5,AGGGCCCG,-0.227
6,GAGTTATC,0.0914
7,ATGAATAG,0.131
8,AAAACAAG,0.122
9,CGCAGTCC,-0.172
10,CTTTTGTC,0.0941
11,AATGGGAT,0.138
12,AACTTAAC,0.323
13,CCTGATGC,-0.163
14,AAAGCTGG,-0.0254
15,CGAAATAC,0.0434
16,TACATAAA,0.307
17,CGTTTTGC,0.0694
18,TAGATATA,0.368
19,ATATAAAT,0.45
20,CTCCGGTA,-0.227
21,AATAAGTC,0.298
22,CTAGAGAG,-0.241
23,GCAAATAA,0.325
24,AAAATAAT,0.422
25,ATTAAGAG,0.297

row,Sequence,PBM 8-mer E-score
1,ATTTATAC,0.383
2,AAAGTTGT,0.264
3,AAGTAGAC,0.0778
4,CACTATTA,0.357
5,CTGATACA,0.0751
6,ATATATTC,0.454
7,ATCAGGCA,-0.0666
8,ATTAGCAC,0.0511
9,AAACTTTC,0.312
10,ATATCGTA,0.207
11,AGTCCACT,-0.0256
12,ATAGTATA,0.38
13,TCAAACGA,0.0344
14,CGTTATAA,0.39
15,ATGATATC,0.131
16,ATATTACC,0.293
17,ATATGTTG,0.359
18,ATGCGTCC,-0.205
19,AATTCTAG,0.157
20,GTGTATTA,0.276
21,ATTTAAGC,0.309
22,GACTTCAA,0.0947
23,AATTAGAT,0.284
24,CAATATTG,0.377
25,CAGATTAA,0.137

row,Sequence,PBM 8-mer E-score
1,GGATAAAA,0.265
2,AATAAAAT,0.388
3,ATTACTTC,0.348
4,ACTAATGA,0.138
5,TAATTTGA,0.201
6,GATTCTGC,-0.159
7,ACTTTAAT,0.414
8,GAACATTC,-0.0126
9,CTTCATTA,0.338
10,CTAACTAA,0.286
11,AGCCGCCT,-0.243
12,AATTCTGA,0.0908
13,CTTTATAC,0.264
14,CCCTTCGC,-0.248
15,TTTATAAA,0.411
16,AGACCATA,0.00218
17,CAGTTGAC,0.0902
18,CACTTTCA,0.136
19,ACCTCTAC,-0.178
20,ATTATGTA,0.377
21,CTGATTAA,0.278
22,GCCGTCAC,-0.163
23,ATATTATG,0.411
24,ATAATTCG,0.228
25,CATTATAA,0.389

row,Sequence,PBM 8-mer E-score
1,AAATAATC,0.301
2,CTAGCCTA,-0.138
3,AATACATA,0.324
4,GATACAAA,0.247
5,ACCAATAT,0.282
6,CTATAATA,0.42
7,ATTAACTA,0.339
8,CTCTCATA,0.00755
9,ATTAATCA,0.405
10,GAATCGCC,-0.206
11,TGTCCCAA,0.187
12,AACTATTC,0.255
13,AAAATACC,0.265
14,ACTATATC,0.268
15,CAGCGAGC,-0.199
16,AACAATTG,0.217
17,AAGCAGCC,-0.138
18,AACTAGTT,0.392
19,AATAAAAC,0.341
20,GATTTGAA,0.2
21,CTATTCTA,0.131
22,CACATAAA,0.179
23,GAATATGC,0.119
24,AGATCTCC,-0.204
25,TAAAGTAA,0.365

row,Sequence,PBM 8-mer E-score
1,AAATATAC,0.333
2,ATAATAAG,0.43
3,CACATATC,0.178
4,CCTACTTA,0.251
5,CCTATTTA,0.212
6,AATAATGT,0.408
7,CACCGGTG,-0.153
8,CTTATTGC,0.178
9,ATTATTGG,0.293
10,GACGTACA,0.034
11,GTTTATCA,0.19
12,TACGTTGA,0.0324
13,CAACCATA,0.0988
14,CTTATTCA,0.194
15,GGTCGTTA,-0.0413
16,TCGATCCA,-0.213
17,CGTTCCAA,0.0493
18,GTATAATA,0.416
19,GAATAGTA,0.229
20,ATCATATG,0.241
21,AACAAAAA,0.239
22,GTGTTAAA,0.177
23,CGATATAA,0.395
24,GATATAAA,0.344
25,AAAACTTA,0.386

row,Sequence,PBM 8-mer E-score
1,AGGAAGAG,-0.188
2,ACTACTTC,0.117
3,AGGGGGTG,-0.316
4,CCTGCTCG,-0.298
5,CATTAACA,0.274
6,CAATATGG,0.156
7,GCACATTA,0.19
8,ATACAATA,0.372
9,AAAAGTGA,0.0292
10,CCGGCTAC,-0.217
11,ATGCGCGG,-0.207
12,AACATTAG,0.234
13,CGGAGTAC,-0.128
14,ATAATGAT,0.275
15,AAAAGTTC,0.277
16,AACCTTTA,0.192
17,ATAATACA,0.407
18,CACTTCGC,-0.174
19,CTAAAATA,0.353
20,GTTGTACA,0.115
21,AGAAGTTC,0.223
22,CATATACG,0.143
23,CAATTTAA,0.366
24,ATTGAAAT,0.27
25,ATAAATGC,0.279

row,Sequence,PBM 8-mer E-score
1,AAAGGTCC,-0.197
2,ATTAATCG,0.336
3,AAATAACT,0.375
4,CAATAACC,0.223
5,CCATACGC,-0.202
6,AAAGTAAT,0.373
7,CTTAAAAA,0.163
8,CTAATAAA,0.349
9,AGGTCCTG,-0.144
10,ACAGTGCA,-0.0545
11,CGAACAAC,0.0607
12,CACAATAG,0.176
13,CGCACCCG,-0.242
14,AAATACTC,0.207
15,CTATTTCA,0.00869
16,GTTTTTCA,0.0388
17,AATTACAT,0.327
18,AAAATTAT,0.355
19,ATATTCTA,0.348
20,AACGCCAG,-0.15
21,GACATATC,0.113
22,AGCGTCAT,-0.205
23,CTAACTGA,0.0161
24,ATTTATAG,0.342
25,ACAGCATA,0.147

row,Sequence,PBM 8-mer E-score
1,CGAAATAA,0.374
2,AATAATTG,0.372
3,AAATAACA,0.336
4,AAATAAGC,0.275
5,ACTGTAAT,0.351
6,GCCGAACC,-0.115
7,AATTAAGC,0.328
8,CAATGTAA,0.236
9,AAAAAAGG,0.0491
10,GTATTTTA,0.37
11,GTTATACA,0.281
12,ATTATTAG,0.411
13,ATCAATTA,0.319
14,GAGGAAGA,-0.133
15,GTCTTATA,0.325
16,GTAACTCA,0.116
17,CAAATTAG,0.18
18,TAATAACA,0.379
19,AACTATGT,0.258
20,ACAGCAAG,-0.0242
21,ATATAGAG,0.351
22,CAATAAAG,0.252
23,AATTAACA,0.333
24,GAAGCAAC,-0.0872
25,ACATAGTC,0.172

row,Sequence,PBM 8-mer E-score
1,AATTATAA,0.468
2,TCCCAACA,0.111
3,ATTATAAG,0.432
4,ACTCAGAT,0.101
5,AAATACTG,0.244
6,ATAGTTAA,0.339
7,ACTTGCAG,0.0173
8,CTATCCAG,-0.0225
9,GAACTTTA,0.346
10,GATAGTAA,0.284
11,AGTGTTTC,0.161
12,CTCGTAAG,-0.0264
13,CATAAACA,0.221
14,GTGTAACA,0.206
15,AATACAGC,0.247
16,AGTAATTC,0.144
17,ATAAACAT,0.342
18,TGAGTTAA,0.272
19,CATACGTA,-0.0616
20,GTTTAAGA,0.246
21,GACGCGCA,-0.188
22,ACATTGTC,0.116
23,TCCTCAGA,-0.142
24,GACATATA,0.362
25,ATCCTATA,0.189

row,Sequence,PBM 8-mer E-score
1,CCTTATTC,0.189
2,AACATCAT,0.171
3,ACATAAAT,0.301
4,CCGACTAG,-0.0959
5,GAGGGGAC,-0.373
6,ATCCGTTC,-0.0995
7,GAGATCGC,-0.123
8,CTTATAAC,0.352
9,AGCAGGCC,-0.328
10,CAACTTAA,0.31
11,GCAAAATA,0.198
12,CGAAATTC,0.192
13,AGGGGCGA,-0.155
14,CCCGGCCC,-0.325
15,AAATATCC,0.253
16,CGAAAGTC,-0.0957
17,AGACTAAC,0.00982
18,AGTTTAAT,0.379
19,CTACTATA,0.292
20,TCTAGGCA,-0.16
21,CCTATAAG,0.0158
22,ATTATTCC,0.341
23,GATAGAAA,0.105
24,ATATTATA,0.477
25,ACTTAGAG,0.106

row,Sequence,PBM 8-mer E-score
1,CTTATTGA,0.22
2,CCAATATC,0.194
3,AAATTGTT,0.351
4,GAGGCCCA,-0.232
5,GATAACGA,0.0582
6,ATTTATGG,0.204
7,CAATATAG,0.331
8,AGAAGTTA,0.279
9,GCTCAAAC,0.0144
10,AGCTAATC,-0.0533
11,AATGTTAT,0.372
12,ACTAATAA,0.399
13,AATATGTG,0.368
14,CTATTAAC,0.315
15,GCGACTCC,-0.217
16,GTTGCATA,0.0505
17,CCTTCAAA,-0.128
18,ACAGTTAA,0.299
19,CCTCATAA,-0.0267
20,ATAAATTA,0.42
21,CATTAAAA,0.201
22,TAAATTAA,0.437
23,AGGCCTAT,-0.235
